# Measured values taken from PubChem BioAssay (EPA / NIEHS).
# Inconclusive results are not listed. Calls of active or inactive are those of the source. Rule for the calls: active = hit-call score of the fitted dose curve at least 0.9, where 1 is the maximum; inconclusive = response in the unintended direction; inactive = score below 0.9.
# Legend:
# [1] = ACEA_AR_agonist_AUC_viability: ACEA Biosciences xCELLigence Real-Time Cell Analysis on Androgen Receptor Agonism for Viability (AID 2283775);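 for AC50: viability read 80 hours after compound addition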
# In short: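 Viability endpoint from xCELLigence impedance in 22Rv1 prostate cells at 80 h. Eight-point series, 100 uM maximum final.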
# [2] = ACEA_AR_antagonist_AUC_viability: ACEA Biosciences xCELLigence Real-Time Cell Analysis on Androgen Receptor Antagonism for Viability (AID 2283776);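 note: 22Rv1 human prostate cancer cells growing on impedance electrode plates; area under impedance growth curve at 80 h after dosing as viability; hits lower the growth signal relative to DMSO meaning cytotoxicity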
# In short: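 Real-time electrical impedance tracks 22Rv1 proliferation after continuous compound exposure (top 100 uM final, 1:4 steps, 8 concentrations). The 80 h area-under-curve serves as the cytotoxicity readout relative to DMSO.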
# [3] = ACEA_ER_AUC_viability: ACEA Biosciences xCELLigence Real-Time Cell Analysis on Estrogen Receptor Agonism for Viability (AID 2283782);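 note: hit means loss of impedance signal meaning reduced cell growth or viability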
# In short: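 Viability endpoint: reduced impedance area under the curve relative to DMSO, recorded by real-time electrode sensing over ~80 h of continuous exposure. Duplicate plates of T47D in hormone-depleted medium; eight concentrations, 1:4 dilutions, 100 uM maximum.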
# [4] = tested on: frog Estrogen Receptor (ESR2), gene 100174814; assay: ATG_frER2_XSP1: Attagene TRANS-FACTORIAL Multi-Species (XSP1) HepG2 Assay for frog Estrogen Receptor (ESR2) (AID 2283774)
# In short: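 Reporter mRNA from a multiplexed TRANS system, measured by RT-PCR with fluorescent labelling and capillary electrophoresis, 24 hours after chemical exposure. Human HepG2 liver cells carried exogenous frog ER-Gal4 chimera; medium included 3 nM 6-alpha-fluorotestosterone; increases versus DMSO analysed.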
# [5] = tested on: frog Estrogen Receptor (ESR1), gene 398734; assay: ATG_frER1_XSP1: Attagene TRANS-FACTORIAL Multi-Species (XSP1) HepG2 Assay for frog Estrogen Receptor (ESR1) (AID 2283777)
# In short: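 HepG2 cells transiently transfected with GAL4-UAS reporter units and frog ER–Gal4 chimera were dosed for 24 h with 3 nM 6-alpha-fluorotestosterone present. Reporter mRNA was measured by RT-PCR and capillary electrophoresis; gain of signal fitted versus DMSO.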
# [6] = tested on: zebrafish Estrogen Receptor (ESR2A), gene 317734; assay: ATG_zfER2a_XSP1: Attagene TRANS-FACTORIAL Multi-Species (XSP1) HepG2 Assay for zebrafish Estrogen Receptor (ESR2A) (AID 2283778)
# In short: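 Reporter transcripts were quantified by RT-PCR, 6-FAM labelling, HpaI digestion and capillary electrophoresis after 24 h dosing. The cells were HepG2 transiently carrying a zebrafish ER2a–Gal4 construct plus multiplexed UAS reporters; medium contained 3 nM 6-alpha-fluorotestosterone.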
# [7] = target: chicken Estrogen Receptor (ESR1), ESR1 (gene 396099) (UniProt P06212); assay: ATG_chERa_XSP1: Attagene TRANS-FACTORIAL Multi-Species (XSP1) HepG2 Assay for chicken Estrogen Receptor (ESR1) (AID 2283779)
# In short: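 Trans-activation of an exogenous chicken ERα–Gal4 chimera read as reporter transcript (RT-PCR, fluorescent labeling, capillary electrophoresis) after 24 h compound exposure of transfected HepG2; medium held 3 nM 6-alpha-fluorotestosterone. Positive-direction fit against DMSO.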
# [8] = tested on: turtle Estrogen Receptor (ESR1), gene 101933533; assay: ATG_trERa_XSP1: Attagene TRANS-FACTORIAL Multi-Species (XSP1) HepG2 Assay for turtle Estrogen Receptor (ESR1) (AID 2283781)
# In short: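 Transactivation measured 24 h post-dose as reporter mRNA (RT-PCR, fluorescent capillary electrophoresis) from an NR-Gal4 turtle ER construct in HepG2. Medium included 3 nM 6-alpha-fluorotestosterone; increase over DMSO fitted.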
# [9] = target: Estrogen receptor (Homo sapiens) (UniProt P03372); assay: ATG_hERa_XSP1: Attagene TRANS-FACTORIAL Multi-Species (XSP1) HepG2 Assay for human Estrogen Receptor (ESR1) (AID 2283780)
# In short: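 Reporter transcripts from multiplexed GAL4-UAS units driven by NR-Gal4 chimeras in transiently transfected HepG2 were measured by RT-PCR with capillary electrophoresis 24 h post-dose, with 3 nM 6-alpha-fluorotestosterone present; gain-of-signal relative to DMSO.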
# Chain of chicken Estrogen Receptor (ESR1), ESR1 (gene 396099) (P06212 whole entry, looked up, the tested form may be a part): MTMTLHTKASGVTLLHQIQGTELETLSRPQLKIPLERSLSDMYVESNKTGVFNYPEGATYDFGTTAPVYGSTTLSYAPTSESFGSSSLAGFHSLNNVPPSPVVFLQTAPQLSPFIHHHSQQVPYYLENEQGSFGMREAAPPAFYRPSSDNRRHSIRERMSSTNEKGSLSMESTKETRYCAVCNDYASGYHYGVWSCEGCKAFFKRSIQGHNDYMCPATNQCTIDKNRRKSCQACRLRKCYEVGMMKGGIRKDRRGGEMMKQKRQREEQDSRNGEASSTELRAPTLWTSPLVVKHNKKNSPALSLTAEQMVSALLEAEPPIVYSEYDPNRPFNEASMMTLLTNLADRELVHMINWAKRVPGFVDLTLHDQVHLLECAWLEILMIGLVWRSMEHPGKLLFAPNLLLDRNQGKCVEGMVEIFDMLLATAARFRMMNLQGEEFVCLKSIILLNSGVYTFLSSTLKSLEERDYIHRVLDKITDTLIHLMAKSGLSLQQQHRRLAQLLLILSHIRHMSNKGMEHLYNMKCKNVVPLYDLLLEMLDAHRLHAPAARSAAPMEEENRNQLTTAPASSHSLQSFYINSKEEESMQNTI
# Chain of Estrogen receptor (Homo sapiens) (P03372 whole entry, looked up, the tested form may be a part): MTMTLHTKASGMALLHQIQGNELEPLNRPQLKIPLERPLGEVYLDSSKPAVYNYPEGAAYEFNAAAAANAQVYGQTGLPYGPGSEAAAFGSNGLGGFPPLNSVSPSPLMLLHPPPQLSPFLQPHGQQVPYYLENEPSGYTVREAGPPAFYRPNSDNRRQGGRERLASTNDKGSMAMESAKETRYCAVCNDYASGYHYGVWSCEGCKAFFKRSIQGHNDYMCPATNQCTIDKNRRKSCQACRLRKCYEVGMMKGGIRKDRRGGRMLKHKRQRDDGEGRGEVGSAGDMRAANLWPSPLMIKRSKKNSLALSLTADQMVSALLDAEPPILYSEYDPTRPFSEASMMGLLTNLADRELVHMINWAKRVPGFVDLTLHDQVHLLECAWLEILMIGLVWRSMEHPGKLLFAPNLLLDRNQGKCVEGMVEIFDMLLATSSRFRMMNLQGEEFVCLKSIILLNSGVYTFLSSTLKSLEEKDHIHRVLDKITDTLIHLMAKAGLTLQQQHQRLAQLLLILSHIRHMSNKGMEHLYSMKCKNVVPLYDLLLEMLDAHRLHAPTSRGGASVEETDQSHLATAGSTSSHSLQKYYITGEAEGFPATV
compound,measurement,setting,value
O=C(N[C@H](c1ccccc1)[C@@H]1CN2CCC1CC2)c1c(Cl)ccc(C(F)(F)F)c1Cl,AC50,[1],62.8 µM (active)
same,AC50,[2],55.8 µM (active)
same,AC50,[3],61.2 µM (active)
Cc1ccc(N=C=O)cc1N=C=O,AC50,[1],25.1 µM (active)
same,AC50,[2],24 µM (active)
CC(C)(C)C(O)(CCc1ccc(Cl)cc1)Cn1cncn1 (centres undefined),AC50,[1],87 µM (active)
same,AC50,[2],58.9 µM (active)
same,AC50,[3],69.2 µM (active)
Nc1ccc(Cc2ccc(N)cc2)cc1,outcome,[1],inactive
same,AC50,[2],28.1 µM (active)
Cc1ccc(N)cc1,outcome,[1],inactive
same,outcome,[2],inactive
CN(C)C(=O)Nc1ccc(Cl)cc1,outcome,[1],inactive
same,AC50,[2],50 µM (active)
same,outcome,[3],inactive
COP(=S)(OC)SCN1C(=O)c2ccccc2C1=O,AC50,[1],79.7 µM (active)
same,AC50,[2],64.7 µM (active)
CCOc1cccc(C2(N3CCN(c4ccccc4)CC3)CCC(C)CC2)c1 (centres undefined),outcome,[1],inactive
same,outcome,[2],inactive
same,outcome,[3],inactive
Cc1ccc([N+](=O)[O-])cc1,outcome,[1],inactive
same,outcome,[2],inactive
N#CC(Br)(Br)C(N)=O,outcome,[1],inactive
same,outcome,[2],inactive
same,outcome,[3],inactive
OCCCBr,outcome,[1],inactive
same,outcome,[2],inactive
CCCCOC(=O)c1ccccc1C(=O)OCc1ccccc1,AC50,[4],9.27 µM (active)
same,AC50,[1],50 µM (active)
same,AC50,[2],24.7 µM (active)
same,AC50,[5],7.32 µM (active)
same,AC50,[6],7.24 µM (active)
same,AC50,[7],7.78 µM (active)
same,AC50,[8],9.3 µM (active)
CCCCCOC(=O)c1ccccc1C(=O)OCCCCC,AC50,[4],27.3 µM (active)
same,AC50,[1],30 µM (active)
same,AC50,[2],67.9 µM (active)
same,outcome,[5],inactive
same,outcome,[6],inactive
same,AC50,[7],27 µM (active)
same,AC50,[9],24.2 µM (active)
same,AC50,[8],26.8 µM (active)
COc1cc(C=O)cc2c1[C@H](COC(N)=O)[C@]1(OC(C)=O)ON2C[C@H]2[C@@H]1N2C(C)=O,AC50,[1],0.0199 µM (active)
same,AC50,[2],0.00824 µM (active)
Brc1ccc(Oc2ccccc2)cc1,outcome,[1],inactive
same,outcome,[2],inactive
same,outcome,[3],inactive
CCCCCCCCCCCCCN1CC(C)OC(C)C1 (centres undefined),outcome,[1],inactive
same,outcome,[2],inactive
CNC(=O)Oc1cccc2c1OC(C)(C)C2,outcome,[1],inactive
same,outcome,[2],inactive
same,outcome,[3],inactive
C[N+](C)(C)CC1CO1 (centres undefined),outcome,[1],inactive
same,outcome,[2],inactive
same,outcome,[3],inactive
O=[N+]([O-])c1ccc(Oc2ccc(Cl)cc2Cl)cc1,AC50,[1],84.9 µM (active)
same,AC50,[2],31.2 µM (active)
CC(C)COC(=O)c1ccccc1C(=O)OCC(C)C,AC50,[1],74.9 µM (active)
same,AC50,[2],74.8 µM (active)
same,outcome,[3],inactive
[O-][Cl+]O,outcome,[1],inactive
same,outcome,[2],inactive
Nc1ccc(Oc2ccc(N)cc2)cc1,outcome,[1],inactive
same,outcome,[2],inactive
O=C1CCCO1,outcome,[1],inactive
same,outcome,[2],inactive
CCC[CH2][Sn]([Cl])([CH2]CCC)[CH2]CCC,AC50,[4],0.528 µM (active)
same,AC50,[1],0.567 µM (active)
same,AC50,[2],0.631 µM (active)
same,outcome,[5],inactive
same,outcome,[6],inactive
same,outcome,[9],inactive
same,AC50,[3],0.767 µM (active)
O=C(Oc1ccc(Br)cc1)N1CCN2CCC1CC2,AC50,[1],72.1 µM (active)
same,outcome,[2],inactive
same,outcome,[3],inactive
CC(C)N(Cc1ccccc1)C(=O)C(C)(C)C,outcome,[1],inactive
same,outcome,[2],inactive
Nc1ccc(N=Nc2ccccc2)cc1,AC50,[1],50 µM (active)
same,outcome,[2],inactive
same,AC50,[3],5.24 µM (active)
CCC12COCN1COC2,outcome,[1],inactive
same,outcome,[2],inactive
c1ccc2c(c1)oc1ccccc12,outcome,[1],inactive
same,outcome,[2],inactive
Clc1ccc(C(c2ccc(Cl)cc2)C(Cl)Cl)cc1,AC50,[4],6.82 µM (active)
same,AC50,[1],21.3 µM (active)
same,AC50,[2],18.1 µM (active)
same,AC50,[5],8.6 µM (active)
same,AC50,[6],17.8 µM (active)
same,AC50,[7],10.1 µM (active)
same,AC50,[9],16.4 µM (active)
same,AC50,[8],26.4 µM (active)
same,AC50,[3],26.1 µM (active)
Cn1cc(-c2ccccc2)c(=O)c(-c2cccc(C(F)(F)F)c2)c1,AC50,[1],50 µM (active)
same,AC50,[2],50 µM (active)
CCCCCCCCn1sccc1=O,AC50,[1],18.5 µM (active)
same,AC50,[2],18.4 µM (active)
same,AC50,[3],11.8 µM (active)
CN(C)c1ccccc1,outcome,[1],inactive
same,outcome,[2],inactive
CO[C@@H]1[C@H](OC(=O)NC(=O)CCl)CC[C@]2(CO2)[C@H]1[C@@]1(C)O[C@@H]1CC=C(C)C,AC50,[1],0.00152 µM (active)
same,AC50,[2],3.27 µM (active)
CCCSC(=O)N(CCC)CCC,outcome,[1],inactive
same,outcome,[2],inactive
CC(C)(O)c1cnn2c(-c3ccc(F)c(-c4c(F)cccc4C#N)c3)cnc2n1,outcome,[1],inactive
same,AC50,[2],51.1 µM (active)
Clc1ccc(C(c2ccc(Cl)cc2)C(Cl)(Cl)Cl)cc1,AC50,[4],4.09 µM (active)
same,AC50,[1],8.63 µM (active)
same,outcome,[2],inactive
same,AC50,[5],1.31 µM (active)
same,AC50,[6],17.6 µM (active)
same,AC50,[7],2.52 µM (active)
same,AC50,[8],3.31 µM (active)
same,AC50,[3],28.4 µM (active)
[As]#[In],outcome,[1],inactive
same,outcome,[2],inactive
c1ccc(C2CO2)cc1 (centres undefined),outcome,[1],inactive
same,outcome,[2],inactive
